# Laboratory results as given in the supplement of paper PMC3334620.
# Whole data set: some 33,000 sequences, median “E-score (-0.5 to 0.5)” near -0.0014, cut for the highest 2% near 0.25. The sample as a whole holds a higher share of the highest values than the screen did.
# Target: T1, Cad1 (UniProt P24813)
# T1 sequence: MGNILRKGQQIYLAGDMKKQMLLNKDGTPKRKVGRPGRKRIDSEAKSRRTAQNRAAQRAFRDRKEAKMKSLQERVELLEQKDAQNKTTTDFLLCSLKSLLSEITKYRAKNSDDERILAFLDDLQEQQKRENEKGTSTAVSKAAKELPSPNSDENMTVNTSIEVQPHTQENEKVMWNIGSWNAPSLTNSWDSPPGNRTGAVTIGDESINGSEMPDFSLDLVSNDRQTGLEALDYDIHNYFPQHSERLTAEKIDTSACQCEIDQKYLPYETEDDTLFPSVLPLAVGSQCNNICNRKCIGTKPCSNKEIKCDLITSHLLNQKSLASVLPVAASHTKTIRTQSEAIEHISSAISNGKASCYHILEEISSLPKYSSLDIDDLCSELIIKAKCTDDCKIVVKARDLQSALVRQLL
# Experiment: PBM E-score (8-mer binding enrichment) (E-score (-0.5 to 0.5)); higher = stronger / more preferred TF binding
# Settings: protein concentration: 100 nM; construct: GST-full length
# How it was run: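 Bound GST-tagged yeast transcription factors, applied at about 100-200 nM to double-stranded universal all-10-mer Agilent arrays, were detected with fluorescent anti-GST. Scans were normalised with masliner. A modified Wilcoxon-Mann-Whitney statistic, the E-score, was assigned to each ungapped eight-base word pooled with its reverse complement by the Universal PBM Analysis Suite.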
row,Sequence,PBM E-score
1,AGAGTGCT,0.0363
2,CGTAGTAC,-0.00804
3,CACGTTTC,-0.176
4,CATGCATA,0.156
5,CCCGGACA,0.039
6,AGTCCTTG,-0.0247
7,CTTACATA,0.278
8,GCCCACAA,-0.153
9,CAACAAGA,-0.0155
10,CCAATTTC,0.105
11,CAAGGGAC,-0.0828
12,GATTAATA,0.354
13,AACGAACA,0.269
14,AGCAACGG,0.0958
15,GGTCGACA,0.0882
16,CCAATTGC,-0.114
17,CAGAAGAC,0.0287
18,CAACATCG,0.0708
19,AGAACAGC,0.00791
20,AATAAGAT,0.039
21,CAGCCATG,-0.077
22,GAGTATCA,-0.045
23,GAGCCCAC,-0.1
24,ATTACAAA,0.425
25,GAATATTC,0.338

row,Sequence,PBM E-score
1,AACCTCAC,-0.112
2,CAATATTA,0.187
3,ATATTTAG,0.255
4,AATCCACG,0.048
5,ATTATTAA,0.384
6,AAATCGTG,0.263
7,AAACTCAT,0.253
8,GTTACGAA,0.17
9,GTCATGAC,0.288
10,AATATAAT,0.18
11,AGAAAATC,-0.0518
12,ACTAATGC,0.275
13,GGGTATAC,0.0548
14,GGCGGTAA,0.045
15,GCAATCCA,0.0441
16,CGGCGCGC,0.258
17,ATTACCAC,0.161
18,ATGTAACG,0.257
19,TAAGTCCA,0.0496
20,GCTGATAA,0.161
21,GGTGGGTA,-0.0656
22,ACGAAAGC,0.00748
23,CCGGAAAC,0.125
24,GACATTCC,-0.0262
25,AATTCGTC,0.274

row,Sequence,PBM E-score
1,ACGGAAAT,0.288
2,GCTTATCA,0.0614
3,ATTTTTAG,0.0211
4,ACTAATCG,0.356
5,AATAAAAT,0.166
6,GAAGAACA,0.121
7,AGCGCTAC,-0.068
8,CTGGCTAC,-0.259
9,CATAATTA,0.279
10,ACGAATAC,0.132
11,CCATATCA,-0.00962
12,CAATTCGC,0.322
13,CGCACCGA,-0.0919
14,AAGTAACG,-0.0002
15,ATATATAT,0.295
16,GCATCATA,0.296
17,GCGTAATA,0.142
18,CAAACCGA,0.0658
19,ATCTTACC,0.0255
20,AATTTATC,0.293
21,AACCAAAC,-0.102
22,CGCCAACA,0.157
23,CCACTGTC,-0.0971
24,ACAACTAT,0.0919
25,CGTAACAA,0.0611

row,Sequence,PBM E-score
1,TCCTCCCA,-0.144
2,GTAATCTA,0.268
3,CCAAATAA,0.15
4,CCTGGGGC,-0.343
5,ACAATAGT,0.109
6,GTTTGTCA,0.317
7,ACTAATGG,0.209
8,CTTAACAC,0.127
9,AATCGACA,0.304
10,AATTTTTC,0.145
11,CTATTTGC,-0.0458
12,GTCATGAA,0.0483
13,CTGCGCGC,0.302
14,CGGGTGAC,-0.0446
15,ACCGAGAT,0.0127
16,AGCAGATA,-0.0464
17,TACAAATA,0.185
18,AGCATATC,0.025
19,AGTAATAC,0.21
20,TATAATCA,0.31
21,GTATAATA,0.283
22,TCATATGA,0.321
23,ATTCCCGG,0.296
24,AATATTAA,0.281
25,AGAGAATA,0.0902

row,Sequence,PBM E-score
1,ATCCGTTC,0.229
2,ATGTCACC,0.0545
3,GATCAGCA,0.141
4,CAATATAC,0.0244
5,GGGTCTAC,-0.0723
6,ATACTACC,0.0181
7,CAAGTCCA,-0.0962
8,TACGCTCA,-0.0567
9,CAACCGCG,0.297
10,AATAGCGA,0.214
11,CTTAACTA,0.283
12,CTTATTTA,-0.00667
13,CTTTGTTA,0.222
14,AAGCTCGC,0.224
15,TAACGAAA,0.26
16,GGTTAGAA,-0.111
17,CGGGGGCC,-0.42
18,ACACAACT,0.0775
19,CACAATTA,0.00794
20,ACTCGAAA,-0.0505
21,ATAATATA,0.227
22,AAATTAGG,0.13
23,ATGGGGGC,-0.349
24,ACTGTAAG,0.167
25,GACGCTGA,0.0912

row,Sequence,PBM E-score
1,AATTAGAG,0.0346
2,ATAACAAG,0.205
3,AATAAATG,0.0809
4,AGATACAA,0.256
5,ACATATAC,0.0911
6,GATTACAA,0.294
7,CTTAATTA,0.152
8,ACATAACC,-0.0477
9,AATAATTA,0.336
10,AAGCGCGA,0.101
11,CAAGCAAA,0.0203
12,CCATCCAG,-0.0345
13,GCCAACAA,-0.0504
14,ATGAACGA,0.111
15,TAGCCGAA,-0.0837
16,AGGATGGG,-0.107
17,GTTCGGAA,0.174
18,AGTAACAA,0.082
19,ACTGCATC,-0.00501
20,ACTTACGA,0.184
21,CATTTCAA,0.174
22,GGCTTAAC,0.0615
23,GTTAGTGA,-0.0153
24,GATTGTCA,0.117
25,GTACCATA,-0.158

row,Sequence,PBM E-score
1,AGAACCAA,-0.131
2,GAGTGGGC,-0.294
3,ATAATCCC,-0.033
4,AATATCCC,-0.00553
5,AGTCAGGA,0.141
6,ATTAATCC,0.161
7,CCGTTCCC,-0.0828
8,AATATTCG,0.273
9,CTGAGGGA,-0.0379
10,CTTAATAA,0.383
11,AATTCGGG,0.0637
12,ACATGACA,0.159
13,ACATAATA,0.178
14,TGCGTGAA,0.0712
15,CGTTGCTA,0.103
16,AACCCCAA,0.113
17,AAGTTGAG,0.0317
18,AGTGATTC,0.11
19,CTTCATGA,0.207
20,CAACGAAA,0.162
21,ACTATTAA,0.123
22,AAGTGGCA,-0.0104
